High-throughput results deposited in PubChem BioAssay by Broad Institute.
Tg IFNy HTS – T. gondii growth inhibition under IFN-gamma; activity change, negative = inhibition, % (no concentration beside the values); 69,000 compounds, 3.8% hits; Toxoplasma gondii growth in IFN-gamma-treated host cells; hits give low values; in the data active = activity change below about -70%, passing the limit was not always enough;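 also: host cells are HeLa cells infected with Toxoplasma gondii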
* marks the source's active call; other numbers are inactive results; i = inactive. Shown is part of a subset that was picked to be rich in hits.

SMILES	Tg IFNy HTS
CC(C)CN1C(=O)CCc2cc(NS(=O)(=O)c3cccc(Cl)c3)ccc21	-80*
COC(=O)Nc1nc2ccc(C(=O)c3ccccc3C(=O)OC(C)C)cc2[nH]1	-101*
COc1cccc(-c2nc3c(s2)CN(S(=O)(=O)c2c(C)cc(C)cc2C)CC3)c1	-98*
COc1ccc(C(=O)N(Cc2cccc(OC)c2)C2(C(=O)NCc3ccccc3)CCN(C(C)=O)CC2)cc1	-83*
O=C(O)C1CCN(C(=O)C2CCN(Cc3ccccn3)CC2)C1 (stereo unspecified)	9
CC(C)CNC(=O)CC1CC2(CCN(C(=O)CC3CC3)CC2)Oc2ccccc21 (stereo unspecified)	-4
COc1ccc(-n2c(C)c([N+](=O)[O-])c3ccc(O)cc32)cc1	-77*
C[C@H](CO)N1C[C@H](C)[C@H](CN(C)C(=O)Nc2ccc(C(F)(F)F)cc2)Oc2ccc(NS(=O)(=O)c3ccc(Cl)cc3)cc2CC1=O	5
Cc1ccsc1CCNC(=O)CC1C(=O)N(C)C(=O)N1C (stereo unspecified)	3
Cc1cccc(-c2[nH]c(C(C)(C)C)nc2-c2ccc3c(c2)OCO3)n1	-83*
CCn1c(-c2cc(NC(=O)c3cccnc3)n[nH]2)cc2cc(OC)ccc21	69
Cc1ccc(CNC(=O)c2cc3cc(S(=O)(=O)N(C)C)ccc3n2Cc2ccncc2)o1	13
COc1ccccc1NC(=O)N1C[C@H](O)COC[C@H]2O[C@H](CC(=O)N3CCC(Cc4ccccc4)CC3)CC[C@@H]21	-28
C=CC1CN2CCC1CC2[C@@H](O)c1ccnc2ccc(OC)cc12 (stereo partly specified)	-60
COCCN1CCCC2(CCN(C(=O)C3CC=CC3)CC2)C1=O	96
CC(C)CC(NC(=O)OCC1c2ccccc2-c2ccccc21)C(=O)O (stereo unspecified)	0
Cc1cc(C)c(S(=O)(=O)N2CCc3nc(-c4ccccc4)sc3C2)c(C)c1	-6
CCCC(=O)N1CCCN(c2nc(N)c3cc(OC)c(OC)cc3n2)CC1	19
CC(C)(C)c1ccc(S(=O)(=O)N2CCc3nc(-c4ccccc4)sc3C2)cc1	8
Cc1ccc(S(=O)(=O)Nc2cncc(C(=O)N3CCN(Cc4ccc5c(c4)OCO5)CC3)c2)cc1	-37
Cc1ccc(N2C(=O)CC(c3ccccc3)CC2=O)cc1Cl	-35
Cc1cc(C)n(CC(C)C(=O)NC(Cc2cccs2)c2nccs2)n1 (stereo unspecified)	70
COc1ccc(CNC(=O)Cn2c(N)nc(C)c(C)c2=O)cc1	-29
COC(=O)c1sccc1S(=O)(=O)Nc1ccc(Nc2ccccc2)cc1OC	-1
CN(C)S(=O)(=O)c1ccc2c(c1)cc(C(=O)NCCCN1CCCC1)n2Cc1ccccc1	-96*
SMILES	Tg IFNy HTS
O=C(CSc1nc2[nH]c(=O)cc(O)c2s1)Nc1ccc(Cl)c(C(F)(F)F)c1	6
CSc1ccc2c(c1)C(N1CCN(C)CC1)Cc1ccccc1S2 (stereo unspecified)	-77*
C=C1/C(=C\C=C2\CCC[C@]3(C)[C@@H]([C@H](C)CCCC(C)C)CC[C@@H]23)C[C@@H](O)C[C@@H]1O	-63
COc1cc(OC)nc(/C=C/c2ccccc2)n1	-13
CN1CCOCC2(CCCN(C(=O)c3cc4ccccc4[nH]3)C2)C1 (stereo unspecified)	-26
COc1ccc(-c2cc(-c3ccc(OC)cc3)nc(-c3ccc(C)o3)c2)cc1	37
Cc1nc(-c2ccc(F)cc2)sc1CCNC(=O)c1cccc(Br)c1	-13
CNC(=O)c1cc(=O)n(CC(=O)Nc2cccc(Cl)c2C)c2ccccc12	11
COc1ccc(-c2nc3c(s2)CN(C(=O)Nc2ccc(C)c(C)c2)CC3)cc1OC	-83*
Cc1ccc2c(c1C)-n1cccc1C1(CCN(C(=O)CC3CCCCC3)CC1)N2	27
O=C(COc1cc(Cl)c(Cl)cc1Cl)OCC(=O)c1ccccc1	4
COc1ccc(S(=O)(=O)N2CC3(CN(C(=O)CN(C)C)[C@@H](CO)c4c3c3ccc(OC)cc3n4C)C2)cc1	-28
CC(C)(C)c1ccc(/C=C/C(=O)Nc2ccc3c(c2)OCCO3)cc1	-73*
O=C(CCO)N1CCCC2(COCCN(c3cnccn3)C2)C1 (stereo unspecified)	3
CN(Cc1ccccc1-n1cccn1)C(=O)[C@H]1CCCO1	-21
COc1ccc(-c2nc(Nc3ccccc3)c3ccccc3n2)cc1	-38
Cc1oc(-c2ccc(NC(=O)c3ccc(F)c(Cl)c3)cc2)nc1Cn1cccn1	-69
Cc1[nH]c2ccccc2c1C(=O)CSc1nc2ccccc2o1	-39
C=CCN1C(=O)CCC12CCC(NS(=O)(=O)c1cn(C)cn1)CC2 (stereo unspecified)	194
Cc1ccsc1-c1nc(CN2CCC3(CC2)CN(C)C(=O)O3)c(C)o1	5
O=C(NCC(=O)N1CCn2nc(C(=O)Nc3ccccc3)cc2C1)c1ccccc1	-4
O=C(CSc1ccccn1)N1CCc2c(c(C(=O)N3CCOCC3)nn2CCc2ccccc2)C1	-11
COc1ccc(Nc2nc(-c3nnc(-c4cccc(C)c4)o3)nc3ccccc23)cc1OC	i
Cc1noc(C)c1CCCNC(=O)c1ccc(-c2ccccc2CO)nc1	18
C/C=C/c1ccc([C@H]2[C@@H](CO)N(CC3CC3)C23CN(C(=O)c2ccc4c(c2)OCO4)C3)cc1	-60
O=C(NCCc1c[nH]c2ccc(Cl)cc12)c1cc(-c2ccccn2)nc2ccccc12	-70
C[C@@H]1CCCCO[C@@H](CN(C)Cc2ccncc2)[C@@H](C)CN([C@@H](C)CO)C(=O)c2cc(NS(=O)(=O)c3ccc(Cl)cc3)ccc2O1	50
CCC(=O)Nc1cccc(Oc2nc(Nc3ccc(N4CCN(C)CC4)cc3OC)ncc2Cl)c1	-19
